Compound activity deposited in PubChem BioAssay by National Center for Advancing Translational Sciences (NCATS).
MCF10A rerep: DNA re-replication induction in MCF 10a cells | MCF 10A DNA re-replication, Hoechst nuclear intensity, 48 h | Potency, µM (titrated, usually from 46.1 µM), for the others: top-dose activity, positive = re-replication, most hits filed as activators | hit rate 2.9% among 350,000; also: potency is read from the fitted curve at half-maximal effect; % of control where 0% means no effect; nearly all actives have a fitted effect of over 50% in size
SW480 rerep: inducers of DNA re-replication in SW480 colon cancer cells; SW480 DNA re-replication, Hoechst DNA content imaging, 48 h; AID 624297; hit rate 1.8% among 340,000; Potency, µM (doses to about 46.1 µM), without a hit: at the top dose re-replication activation, hits mostly activators; also: potency is read from the fitted curve at half-maximal effect; % of control where 0% means no effect; nearly all actives have a fitted effect of over 55% in size
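Cells (250 per well) received 23 nL compound or DMSO by pin tool and were kept 48 hr at 37 C, 5% CO2. Nuclei were then stained with Hoechst for 40 min and scanned for DNA content.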
Gal4-VP16 FLuc: counter-screen for ROR gamma inhibitors: Gal4-VP16 reporter. Drosophila S2 Gal4-VP16 UAS-luciferase, luminescence, 20 h. Potency, µM (doses to about 53.6 µM), for the others: at the top dose activity, negative = inhibition, usual class: inhibitors. hit rate 3.5% among 310,000. AID 2546;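 also: Gal4-VP16 expression switched on by copper sulfate through the metallothionein promoter; potency is read from the fitted curve at half-maximal effect; % is scaled to controls: 0 for no effect and ±100 for the full control effect; nearly all actives have a fitted effect of over 50% in size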
RORg inh: blocks mouse ROR gamma transcriptional activity. P51450. Drosophila S2 Gal4-RORgamma UAS-luciferase reporter, 20 h. hit rate 5.4% among 310,000. Potency, µM (top dose mostly 53.6 µM), for inactives: top-dose activity change, negative = inhibition, usual class: inhibitors; also: potency is read from the fitted curve at half-maximal effect; % is scaled to controls: 0 for no effect and ±100 for the full control effect; nearly all actives have a fitted effect of over 60% in size
Target sequence (P51450 whole entry, looked up, the tested form may be a part): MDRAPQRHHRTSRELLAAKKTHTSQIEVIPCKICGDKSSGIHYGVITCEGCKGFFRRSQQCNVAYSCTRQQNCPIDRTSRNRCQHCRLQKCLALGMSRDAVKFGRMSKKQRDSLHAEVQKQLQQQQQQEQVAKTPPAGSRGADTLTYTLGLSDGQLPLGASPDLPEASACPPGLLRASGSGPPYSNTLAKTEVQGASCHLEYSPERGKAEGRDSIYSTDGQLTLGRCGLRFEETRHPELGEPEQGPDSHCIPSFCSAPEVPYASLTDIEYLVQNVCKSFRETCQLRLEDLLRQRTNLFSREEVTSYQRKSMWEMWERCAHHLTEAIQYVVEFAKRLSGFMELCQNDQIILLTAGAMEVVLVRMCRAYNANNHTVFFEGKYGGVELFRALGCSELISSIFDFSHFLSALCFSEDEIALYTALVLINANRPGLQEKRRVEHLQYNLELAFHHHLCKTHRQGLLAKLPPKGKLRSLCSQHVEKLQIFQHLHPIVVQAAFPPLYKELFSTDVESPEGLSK
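Stable Schneider cell line, Gal4 DNA-binding domain fused to ROR gamma, UAS-luciferase. Cmpd 1 hr RT → CuSO4 700 uM final → 20 hr RT → luciferase reagent 10 min → luminescence.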
IL-1B inflam inh: inhibitors of inflammasome signaling (IL-1 beta secretion); hit rate 4.7% among 360,000; activity change, % at 57.5 µM; THP-1 LPS/ATP IL-1B secretion, AlphaLISA, 16 h; active compounds read low; in the data active = activity change below about -50%; inconclusive = mostly about -30% to -49%; also: % is scaled to controls: 0 for no effect and ±100 for the full control effect
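THP-1 cells pretreated 1 hr with compounds (up to 57.5 uM final), then stimulated with LPS (250 ng/mL final) plus ATP (1.25 mM final); secreted IL-1B measured by AlphaLISA after 16 hr, decreased signal indicating inhibition.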
* marks the source's active call; other numbers are inactive results; u = inconclusive; x = no result shown; ! = not confirmed by another sample; [ ] = remark or other dose. Compounds with a hit are over-represented: about 11% of the library has one in this group of screens. Unless noted, calls follow the shape of the dose curve; as a rule, active = well fitted curve in the direction sought with a large enough effect; inconclusive = small, poorly fitted or top-dose-only effect, or another doubt; inactive = no such curve, though single readings can be large; an effect the other way counts as inactive or inconclusive.

SMILES	MCF10A rerep	SW480 rerep	Gal4-VP16 FLuc	RORg inh	IL-1B inflam inh
COc1ccc(NC(=S)N2CCN(c3ccccn3)CC2)cc1	6%	-5%	-6%	-24%	-23
COc1cc2nc(SCC(=O)c3ccc(Br)cc3)n3nc(C)nc3c2cc1OC	1%	3%	u	13µM*	1
COc1cc2ncnc(Nc3ccc(F)c(Cl)c3)c2cc1OCCCN1CCOCC1	30µM*	15%	6%	-15%	x
COc1ccc(C)cc1NC(=O)C(Sc1nnc(-c2ccncc2)n1-c1ccc(Cl)cc1)c1ccccc1 (configuration not stated)	21%	u	-9%	30%	-59*
O=C(NNC(=S)NC(=O)c1ccccc1)c1cccnc1	1%	1%	u	u	32
Cc1ccc(-c2nc3ccc(NS(=O)(=O)c4ccccc4)cc3[nH]2)o1	20%	0%	-5%	22%	-61*
CC(C)CNC(=S)N(CCCN(C)C)Cc1cc2cc3c(cc2[nH]c1=O)OCCO3	7%	-4%	-6%	-1%	u
NC(=S)N/N=C/c1cccc(/C=N/NC(N)=S)c1	4%	3%	0%	-23%	-100*
C/C(=N\NC(=O)COc1ccccc1-c1ccccc1)c1ccccn1	18%	u	u	1.1µM*	-7
Cn1c(C(=O)O)c(C=O)c2ccccc21	-3%	1%	-9%	0%	-70*
Cc1ccc(-c2cn(-c3ccccc3)c(SCC(=O)NC3CCS(=O)(=O)C3)n2)cc1C (configuration not stated)	15%	2%	u	13µM*	6
CC(C)C(C)C	x	x	-2%	3%	x
O=C(Nc1ncccn1)c1cc([N+](=O)[O-])cc([N+](=O)[O-])c1	u	-7%	-7%	-18%	0
O=C(c1ccc2snnc2c1)N1CCN(c2ccccn2)CC1	-3%	-5%	4%	22%	-85*
COc1ccc(-c2c(Sc3ccccc3)c3cc(-c4ccc5c(c4)OCO5)ccc3n2C)cc1	x	x	x	x	33
COc1ccc2c(c1)C(=O)[C@H](O)[C@@H](c1ccc(OC)c(Br)c1)O2	u	4.1µM*	13µM*!	7.1µM*	26
CC(OC(=O)c1ccc2ncsc2c1)C(=O)Nc1cccc(Cl)c1 (configuration not stated)	11%	-2%	x	x	-1
COc1ccc(NC(=O)C2CCCN(S(=O)(=O)c3c(C)[nH]c(=O)[nH]c3=O)C2)cc1OC (configuration not stated)	-7%	-2%	-4%	4%	-19
Nc1nc2c(s1)CCc1ccccc1-2	0%	-12%	4%	14%	-6
COc1cccc(OCC(O)CNC(=O)c2oc3ccc(C)cc3c2C)c1 (configuration not stated)	-1%	-1%	-18%	u	6
CN1CCN(c2ncc3nc(-c4cccc(C#N)c4)c(=O)n(C[C@H]4CCCO4)c3n2)CC1	x	x	6%	-12%	x
O=C(Nc1cccc(Cl)c1)c1nc[nH]c1C(=O)N1CCN(c2ccccc2)CC1	-15%	-5%	x	x	18
COCCOC(=O)c1c(C)nc(SCC(=O)Nc2ccc(OC)cc2)c(C#N)c1-c1ccco1	-2%	u	-6%	-3%	-13
COc1ccc(CNCc2cn(-c3cccc(F)c3)nc2-c2ccc(C)o2)cc1	3%	20%	1%	-2%	-87*
N#Cc1c(NC(=O)CSc2ncn[nH]2)sc2c1CCCCC2	-1%	u	0.16µM*	0.4µM*	-16
SMILES	MCF10A rerep	SW480 rerep	Gal4-VP16 FLuc	RORg inh	IL-1B inflam inh
Cc1cc(C)nc(/N=C(\N)N(Cc2ccccc2)Cc2ccccc2)n1	10%	-90%	-9%	11µM*	-72*
COc1c(Br)cc(Br)cc1/C=C1/C(=O)N=C(N)N1C	8%	22%	3%	1%	-54*
O=C(/C=C/c1ccccc1O)c1ccccc1	u	u	x	x	-54*
N#Cc1ccc(C(=O)Nc2nnc(-c3cccs3)o2)cc1	-3%	-1%	1µM*	0.71µM*	34
COc1ccc(/C=C2\SC(=S)N(CCC(=O)NC3C=CS(=O)(=O)C3)C2=O)cc1 (configuration not stated)	u	1%	3%	u	u
CCC(C)c1ccc(NC(=S)NCCn2cc(Cl)cn2)cc1 (configuration not stated)	1%	-5%	10µM*	3.2µM*	u
COc1ccc(NC(=O)CN(C)C(=O)C(Sc2ccccc2)c2ccccc2)cc1 (configuration not stated)	23%	-9%	x	x	6
Cc1noc(C)c1COc1ccc(C(=O)NCc2cccs2)cc1	10%	3%	x	x	-99*
O=C(Nc1cccc(-c2csc(Nc3ccc(Cl)cc3)n2)c1)c1ccccc1	16%	-7%	1%	18%	-59*
CCCCOCCCNC(=O)C[C@@H]1C[C@@]2(C(=O)OC)CCCCC=C2N(Cc2ccco2)C1=O	x	x	x	x	4
CCOC(=O)CN1C(=O)N[C@@H](c2ccc(Br)cc2)C(C(=O)OC)=C1C	2%	-19%	9%	8%	-2
Cc1ccccc1C1CC(=O)Oc2ccc(O)cc21 (configuration not stated)	x	x	-4%[96.6 µM]	-12%[96.6 µM]	x
Cc1ccc(NC2=C(Cl)C(=O)OC2OC(=O)c2ccco2)cc1C (configuration not stated)	u	16%	u	-22%	-87*
O=[N+]([O-])c1cc(-c2csc(NC(CO)c3nc4ccccc4n3CCOCCO)n2)ccc1Cl (configuration not stated)	0%	-16%	x	x	0
O=C(NC(=O)N1CCN(c2cccc(Cl)c2)CC1)c1ccc(Cl)cc1	5.2µM*	0%	u	16µM*	-29
O=C1N/C(=C/c2cccn2-c2ccccc2)C(=O)N1Cc1ccc(F)cc1	1%	1%	10µM*	30%	11
Cc1ccc(N2C(=O)N(CC(=O)Nc3ccccc3C(F)(F)F)C(=O)C2C)cc1 (configuration not stated)	-2%	-2%	x	x	8
CCOc1ccc(Br)cc1CC(=O)O	3%	1%	x	x	-6
